# Experimental data taken from PubChem BioAssay (NCATS).
# Inconclusive results are not listed. Values without a mark were called inactive. The source made the active and inactive calls. Calls come from the whole dose curve; as a rule, active = well fitted inhibition curve with a large enough effect; inconclusive = small, poorly fitted or top-dose-only effect; inactive = flat fitted curve, though single readings scatter.
# Molecular target: Phospholipid hydroperoxide glutathione peroxidase GPX4 (Homo sapiens) (UniProt P36969)
# Sequence (P36969 whole entry, looked up): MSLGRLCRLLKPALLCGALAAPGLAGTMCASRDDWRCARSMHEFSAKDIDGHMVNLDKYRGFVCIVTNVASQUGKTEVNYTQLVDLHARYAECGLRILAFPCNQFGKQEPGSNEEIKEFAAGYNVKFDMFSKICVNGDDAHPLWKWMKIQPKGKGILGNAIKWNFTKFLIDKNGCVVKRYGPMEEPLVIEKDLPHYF
# Assay: Primary qHTS Assay for Inhibitors of Recombinant Selenoprotein Glutathione Peroxidase 4 (GPX4) (AID 1845192); note: nearly all actives have a fitted effect of over 65% in size
# Details: recombinant GPX4, GR-coupled NADPH fluorescence, 15 min; series mostly up to 50 µM; activity change, negative = inhibition: at the top concentration
# Source text: Assay Provider: Elias S.J. Arner MD PhD.
# Department of Medical Biochemistry and Biophysics
# Karolinska Institutet, Solna, Stockholm, Sweden
# Selenoprotein glutathione peroxidases (GPX), like the ubiquitously expressed GPX1 and the ferroptosis modulator GPX4, enact their antioxidant activities by reducing hydroperoxides using glutathione. […] GPX1 and GPX4 inhibitors have thus shown promise as anti-cancer agents. Existing inhibitors are often promiscuous, or modulate GPX activity only indirectly, so novel direct inhibitors identified through screening against GPX1 and GPX4 could be valuable. Here, we developed optimized glutathione reductase (GR)-coupled GPX assays for the biochemical high-throughput screen (HTS) of almost 12,000 compounds with known mechanisms of action. Initial hits were triaged using a GR counter-screen, assessed for isoform specificity using a separate GPX2 assay, and were assessed for general selenocysteine-targeting activity using a thioredoxin reductase (TXNRD1) assay. With this suite of assays, we identified novel GPX1/GPX2- and GPX4-specific inhibitors and can here present a validated pipeline for future discovery research for selenoprotein-targeting agents.
# SEQUENCE No. (e.g., 1, 2, 3, etc.); […] (e.g., Cells, Incubation, Reagent, etc.); VALUE; DESCRIPTION.
# 1; Reagent 1; 3 uL; 333.33 nM GPx4 enzyme or no enzyme control in 1536-well, black, solid Greiner assay plate.
# 2; Compound; 25 nL; Kalypsis pin tool (Wako USA) equipped with a 1536-well pin head.
# 3; Incubation; 30 min; room temperature.
# 4; Reagent 2; 1 uL; 500 nM GR, 5 mM GSH, 2.5 mM NADPH solution
# 5; Reagent 3; 1 uL; 2.5 mM CHP in 50% EtOH.
# 6; Detection; Fluorescence; ViewLux microplate reader, excitation 340 nm and emission 450 nm.
# 7; Incubation; 15 min; room temperature.
# 8; Detection; Fluorescence; ViewLux microplate reader, excitation 340 nm and emission 450 nm.
# NOTES (numbers refer to Sequence numbers above)
# 1. 3 µL of 333.33 nM GPX4 and 0.016% BSA in assay buffer (50 mM Tris-HCl, 2 mM EDTA (pH 7.5), 150 mM NaCl) was added to columns 3-48 of 1536-well plates using a BioRAPTR Flying Reagent Dispenser (Let's Go Robotics (LGR), Carlsbad, CA). A no-enzyme control (0.01% BSA in TES assay buffer) was added to columns 1-2.
# 2. 25 nL, library and DMSO controls were added to each well with a pin tool (Kalypsys).
# 3. The assay plates were incubated for 30 minutes at room temperature.
# 4. 1 µL of master mix (500 nM glutathione reductase (GR), 5 mM reduced glutathione (GSH), 2.5 mM NADPH in assay buffer) was added.
# 5. 1 µL of cumene hydroperoxide (CHP) ([2.5 mM] in 50% EtOH) was then added within 5 minutes to initiate the reaction. Final concentrations were: 200 nM GPX4, 1 mM GSH, 0.5 mM CHP, 0.5 mM NADPH, 100 nM GR, 0.01% BSA.
# 6. Initial fluorescence readout (t=0) at 340/450 nm was measured using a ViewLux multimodal detector (PerkinElmer, Waltham, MA).
# 8. Endpoint fluorescence readout (t=15) at 340/450 nm was measured 15 min after room temperature incubation.
# % is set by controls: 0 for no effect and ±100 for the full control effect.
Compound,"activity change, negative = inhibition",outcome,Potency
CC(C)(O)[C@@H]1[C@H]2OC(=O)[C@@H]1[C@]1(O)C[C@H]3O[C@]34C(=O)O[C@H]2[C@]14C,-8.01%,–,–
CN1C2CCC1CC(OC(c1ccccc1)c1ccccc1N)C2 (stereo not given),–,inactive,–
CC12NC(Cc3ccccc31)c1ccccc12 (stereo not given),-10.2%,–,–
CN1CCC[C@@H]1Cc1c[nH]c2ccc(Nc3ncccc3[N+](=O)[O-])cc12,–,–,inactive
CCNC(=O)[C@H]1O[C@@H](n2cnc3c(N)ncnc32)[C@H](O)[C@@H]1O,–,inactive,–
CN1CCCC1CCOC(c1cc2nccc(C(=O)O)c2[nH]1)c1ccccc1Cl (stereo not given),0.97%,–,–
C=C(CO)C(=O)O[C@H]1C/C(C)=C/CC/C(CO)=C/[C@H]2OC(=O)C(=C)[C@H]12,-2.17% [at 27.8 µM],–,–
CC(=O)OC1CC(O)C2(C)C(CC(OC(C)=O)C3(C)C2CCC2(C)C(c4ccoc4)C(=O)C4OC423)C1(C)C (stereo not given),-12.6% [at 27.8 µM],–,–
NC(N)=Nc1ccc2[nH]c3c(c2c1)C[C@@]1(O)[C@H]2Cc4ccc(O)c5c4[C@@]1(CCN2CC1CC1)[C@H]3O5,1.1%,–,–
CCS(=O)(=O)Nc1cccc(C(=C2CCCCC2)c2cnc[nH]2)c1,–,inactive,–
NC(Cc1cc(O)c(O)cc1O)C(=O)O (stereo not given),–,inactive,–
COc1ccc2c(c1)C13CCCCC1C(C2)N(C)CC3 (stereo not given),-12.9%,–,–
CC(=O)OC12C(O)C(C)C3(O)C4C=C(C)C(=O)C4CC(CO)=CC3C1C2(C)C (stereo not given),-0.556% [at 27.8 µM],–,–
C[C@H](NC(=O)Cc1cc(F)cc(F)c1)C(=O)N[C@@H]1N=C(c2ccccc2)c2ccccc2N(C)C1=O,8.91%,–,–
CCCC(=O)OC(C(Cl)(Cl)Cl)P(=O)(OC)OC (stereo not given),–,inactive [at 100 µM],–
C[C@]12CCC(=O)C=C1C=C[C@@H]1[C@@H]2CC[C@@]2(C)[C@H]1CC[C@@]2(O)CCC(=O)O,-20.6%,–,–
CC(=O)O[C@H]1C[C@@H](OC(C)=O)C(C)(C)C2C[C@@H](O)[C@]3(C)C(CC[C@@]4(C)[C@H](C5=CC(=O)OC5O)C[C@H]5O[C@]543)[C@]21C (stereo not given in full),-19.2% [at 27.8 µM],–,–
C[C@@H]1O[C@@H](O[C@H]2C[C@@H](O)[C@]3(CO)[C@@H]4C(CC[C@]3(O)C2)[C@@]2(O)CC[C@H]([C@@H]3COC(=O)C3)[C@@]2(C)C[C@H]4O)[C@H](O)[C@H](O)[C@H]1O (stereo not given in full),0.202%,–,–
CC(N)Cc1c[nH]c2ccccc12 (stereo not given),6.69%,–,–
O=C1CC[C@@]2(O)C3Cc4ccc(O)c5c4C2(CCN3CC2CC2)[C@H]1O5 (stereo not given in full),–,inactive,–

Compound,"activity change, negative = inhibition",outcome,Potency
COc1ccc2[nH]cc(CCN)c2c1,–,inactive,–
NC(=O)c1cc(N2CC2)c([N+](=O)[O-])cc1[N+](=O)[O-],–,inactive,–
Cc1cc(C(=O)CN2CCCC2)c(C)n1-c1ccc(F)cc1,–,–,inactive
COc1ccc(CNC(=O)/C=C/c2ccc3[nH]cc(CCN(C)C)c3c2)cc1,–,inactive,–
NNC(N)=O,–,inactive,–
CCOC(=O)c1ccccc1C(=O)OCC,–,inactive,–
COc1ccc2c(c1O)-c1cccc3c1[C@@H](C2)N(C)CC3,-18.5%,–,–
C[C@H](N)Cc1cccc(C(F)(F)F)c1,–,inactive,–
COC(=O)N1CCN(C(=O)Cc2ccc(Cl)c(Cl)c2)C(CN2CCCC2)C1 (stereo not given),-22.6%,–,–
COC([CH2][Hg])CNC(=O)c1ccccc1OCC(=O)O (stereo not given),-3.05% [at 15.3 µM],–,–
CN[C@H]1[C@H](O)[C@H](O[C@@H]2[C@@H](O)[C@H](O[C@H]3O[C@H]([C@H](C)O)[C@@H](O)[C@H](O)[C@H]3N)[C@@H](N)C[C@H]2N)OC[C@@]1(C)O,5.74%,–,–
COc1ccccc1CN[C@H]1C2CCN(CC2)[C@H]1C(c1ccccc1)c1ccccc1,8.55%,–,–
COC1CC(=O)C23C(=O)NC(CC(C)C)C2C(C)=C(C)C(OO)C3/C=C(\C)CCC(O)C1O (stereo not given),–,inactive [at 27.8 µM],–
NCC(O)c1cc(O)c(O)cc1F (stereo not given),2.61%,–,–
CN1C(=O)c2ccccc2NC(=O)[C@]12O[C@@H]2c1ccccc1,-12%,–,–
CC(C)(C)c1cc(C=C(C#N)C#N)cc(C(C)(C)C)c1O,–,inactive,–
CC(Cc1ccc(OCC(=O)O)cc1)NCC(O)c1cccc(Cl)c1 (stereo not given),–,inactive,–
CCOc1ccccc1-n1c(C(C)N2CCN(C(=O)COc3ccc(Cl)cc3)CC2)nc2ccccc2c1=O (stereo not given),–,–,inactive
C[C@H](Cc1ccc2c(c1)OC(C(=O)O)(C(=O)O)O2)NC[C@H](O)c1cccc(Cl)c1,–,inactive,–
C[N+]1(C)CCCCC1COC(=O)C(O)(c1ccccc1)c1ccccc1 (stereo not given),-11%,–,–
